Assay results as given in PubChem BioAssay (Tox21).
Inconclusive results are not listed. Active and inactive are the calls of the source. The call rests on the fitted dose curve; in most records, active means well fitted inhibition curve with a large enough effect in the signal ratio in the repeat runs (not every such curve was filed as active); inconclusive means weak or mixed curves, or effect the other way; inactive means no such curve, though single readings can be large or run the other way; the % refers to the signal ratio.

Target: Bile acid receptor (Homo sapiens) (UniProt Q96RI1)
Assay: qHTS assay to identify small molecule antagonists of the farnesoid-X-receptor (FXR) signaling pathway (AID 743217)
Conditions: HEK293T FXR-UAS-bla, beta-lactamase ratio, CDCA-stimulated, 16 h; series mostly up to 62.6 µM
Description: U.S. Tox21 Program National Center for Advancing Translational Sciences [NCATS] NIH Chemical Genomics Center [NCGC] U.S. Environmental Protection Agency [EPA] National Institutes of Environmental Health Sciences [NIEHS] National Toxicology Program [NTP] U.S. Food and Drug Administration [FDA] Tox21 Assay Overview: The farnesoid-X-receptor (FXR), a nuclear hormone receptor, is highly expressed in liver, intestine, kidney and adrenal cortex. Natural ligands of FXR are the bile acids (Cholic acid, Chenodeoxy cholic acid etc). FXR is an important regulator of diverse metabolic pathways, including the bile acid homeostasis, lipid and glucose metabolisms. FXR regulates the expression of target genes by binding either as a monomer or as a heterodimer with the retinoid X receptor (RXR). Numerous studies have reported that FXR exerts protective function during cholestasis, diabetes, liver regeneration, and cancer. To identify compounds that inhibit FXR signaling, GeneBLAzer FXR-UAS-bla HEK 293T cell line (Invitrogen, Carlsbad, CA) containing a beta-lactamase reporter gene under the control of a UAS response element was used to screen the Tox21 10K compound library.
Tox21 Assay Protocol Summary: FXR-bla cells were dispensed at 5000 cells/5uL/well in 1536-well black wall/clear bottom plates using a Multidrop Combi (Thermo Fisher Scientific, Waltham, MA) dispenser. After the assay plates were incubated at 37C and 5% CO2 for 5 h, 23 nL of compounds dissolved in DMSO, positive controls or DMSO only was transferred to the assay plate by a Pintool station (Kalypsys, San Diego, CA), followed by addition of 1 uL Chenodeoxycholic acid (50 uM, final concentration in the wells). The assay plates were incubated at 37C for 16 h. After 1 uL of LiveBLAzerTM B/G FRET substrate was added using a Bioraptr Flying Reagent Dispenser (FRD) workstation (Beckman Coulter, Indianapolis, IN), the plates were incubated at room temperature for 2 h, and fluorescence intensity was measured by an Envision plate reader (PerkinElmer, Shelton, CT).

Sequence of Bile acid receptor (Homo sapiens) (Q96RI1 whole entry, looked up): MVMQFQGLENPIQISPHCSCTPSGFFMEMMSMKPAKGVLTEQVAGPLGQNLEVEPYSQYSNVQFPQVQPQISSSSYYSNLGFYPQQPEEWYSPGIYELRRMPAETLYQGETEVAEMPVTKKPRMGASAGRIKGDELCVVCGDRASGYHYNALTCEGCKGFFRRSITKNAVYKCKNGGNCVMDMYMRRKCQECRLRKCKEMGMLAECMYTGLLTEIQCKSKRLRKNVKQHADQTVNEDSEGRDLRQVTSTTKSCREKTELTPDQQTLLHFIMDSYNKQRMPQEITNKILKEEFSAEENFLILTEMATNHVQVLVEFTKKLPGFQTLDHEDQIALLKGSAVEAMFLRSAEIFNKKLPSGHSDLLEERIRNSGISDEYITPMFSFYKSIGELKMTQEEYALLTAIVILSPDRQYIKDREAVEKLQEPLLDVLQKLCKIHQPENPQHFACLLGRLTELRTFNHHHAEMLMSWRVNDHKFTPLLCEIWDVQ

Row | Compound | outcome
1 | CN1CCN(C2=Nc3ccccc3Sc3ccc(Cl)cc32)CC1 | inactive
2 | CN(C)CC[C@@H](c1ccc(Br)cc1)c1ccccn1 | inactive
3 | CCCCCCCCCCCCCCCCCBr | inactive
4 | CCCCC(CC)COCCCN (stereo not given) | inactive
5 | CCCCCCc1ccc(N)cc1 | inactive
6 | CNS(=O)(=O)Cc1ccc2[nH]cc(CCN(C)C)c2c1 | inactive
7 | CCOC(=O)C1=NN(c2ccccc2)C(=O)C1 | inactive
8 | CC(C)c1cccc(C(C)C)c1NC(=O)NS(=O)(=O)c1cc(C(C)(C)O)co1 | inactive
9 | C[C@@H](C1=C(CCN(C)C)Cc2ccccc21)c1ccccn1 | inactive
10 | COc1cc(C(C)(C)C)c(O)c(C(C)(C)C)c1 | inactive
11 | O=C1Nc2cc(Cl)ccc2Oc2ccccc21 | inactive
12 | Nc1ccc(C(=O)N2CC3CC(CN(Cc4ccccc4)C3)C2)cc1 | inactive
13 | COCCCCCCCCOCCC[Si](C)(O[Si](C)(C)C)O[Si](C)(C)C | inactive
14 | CN(C(=O)CCCOc1ccc2[nH]c(=O)ccc2c1)C1CCCCC1 | inactive
15 | O=c1[nH]cnc2ccccc12 | inactive
16 | CC(=O)O[C@H]1C[C@@H]2CC[C@@H]3[C@H](CC[C@@]4(C)[C@H]3C[C@H]([N+]3(C)CCCCC3)[C@@H]4OC(C)=O)[C@@]2(C)C[C@@H]1N1CCCCC1 | inactive
17 | O=S1(=O)c2cccc3cccc(c23)N1CCCN1CCN(c2ccc(F)cc2)CC1 | inactive
18 | C=CC(C)(CCC=C(C)C)OC(=O)c1ccccc1 (stereo not given) | inactive
19 | Cn1c(=O)c2c(ncn2CC(O)CO)n(C)c1=O (stereo not given) | inactive
20 | CCCCOc1cc(C(=O)OCCN(CC)CC)ccc1N | inactive

Row | Compound | outcome
21 | CCCCc1cc2ccccc2c(OCCN(C)C)n1 | inactive
22 | Cn1sccc1=O | inactive
23 | CCOC(=O)CC(=O)c1cc(F)c(Cl)nc1Cl | inactive
24 | Nc1nc(N)c(-c2ccccc2)s1 | inactive
25 | CCCCCCCCCCCCCCCBr | inactive
26 | C=CCCCCCC | inactive
27 | CC(C)CCCC(C)CCO (stereo not given) | inactive
28 | Cc1cc(O)ccc1N | inactive
29 | O=CNc1ccccc1 | inactive
30 | Cc1cc(CC(=O)O)c(C)n1-c1ccc(Cl)cc1 | inactive
31 | O=C1c2cccc(O)c2C(=O)c2c(O)cc(CO)cc21 | inactive
32 | O=C(NN1CCCC1)NS(=O)(=O)c1ccc(Cl)cc1 | inactive
33 | Cc1ccccn1 | inactive
34 | CCCCOC(O)CC (stereo not given) | inactive
35 | C#CCOC(=O)[C@@H](C)Oc1ccc(Oc2ncc(Cl)cc2F)cc1 | inactive
36 | Cn1c(N)nc2nc[nH]c2c1=O | inactive
37 | CC(C)(C)C1CCCCC1O (stereo not given) | inactive
38 | COC(=O)CSc1cc(N=c2sc(=O)n3n2CCCC3)c(F)cc1Cl | inactive
39 | N#CCc1cccc(C(F)(F)F)c1 | inactive
40 | CCN1CCC[C@H]1CNC(=O)c1c(OC)ccc(Br)c1OC | inactive
